# High-throughput results from PubChem BioAssay.
# HTT promoter inh = HTT promoter inhibition | HEK293 HTT promoter firefly luciferase reporter, 24 h | Potency, µM (top dose mostly 57.5 µM), without a hit: at the top dose activity change, negative = inhibition, actives largely listed as inhibitors | 48,000 compounds, 0.93% hits | AID 1508623; also: nearly all actives have a fitted effect of over 50% in size
#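 Firefly luciferase signal from promoter-reporter HEK293 cells was scaled between vehicle (0%) and zero RLU (-100%). Compounds were tested at final concentrations of up to 57.5 uM over 24 h at 37 degrees C. PTC124 at 50 uM final served as control inhibitor.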
# HTT-AS act = activators of huntingtin-antisense promoter activity. Potency, µM (doses to about 57.5 µM), for inactives: top-dose activity change, positive = activation, usual class: activators. HEK293 HTT-AS promoter firefly luciferase reporter, 24 h; response scale: percent change from vehicle, -100% = no light. 48,000 compounds, 0.24% hits; also: nearly all actives have a fitted effect of over 55% in size
#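 HEK293 Fluc reporter, 2,500 cells/well, 24 h pre-culture; cpds up to 57.5 uM final, 24 h 37 degrees C; Dual-Glo, 10 min RT; normalized vehicle = 0%, zero RLU = -100%.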
# NTMT1 inh = blocks human N-terminal methyltransferase 1 activity; AID 1645870; Potency, µM (titrated, usually from 114 µM), for the others: top-dose activity change, negative = inhibition, most hits filed as inhibitors; 59,000 compounds, 2.5% hits; NTMT1 MTase-Glo SAH luminescence, purified enzyme; Q9BV86;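 also: plate controls were DMSO vehicle for no effect and no enzyme for full effect; nearly all actives have a fitted effect of over 65% in size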
# Target sequence (Q9BV86 whole entry, looked up): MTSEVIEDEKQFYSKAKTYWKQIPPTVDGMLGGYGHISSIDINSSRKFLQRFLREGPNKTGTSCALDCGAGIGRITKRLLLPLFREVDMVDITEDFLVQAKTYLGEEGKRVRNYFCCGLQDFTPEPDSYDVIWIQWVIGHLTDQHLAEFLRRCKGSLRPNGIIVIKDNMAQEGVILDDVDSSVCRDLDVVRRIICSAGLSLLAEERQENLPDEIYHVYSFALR
# * = called active by the depositor; ? = inconclusive; nt = not tested or not shown; ! = repeats disagree; [ ] = another dose, or the depositor's remark. Only a selection was taken, and hits are over-represented in it overall. Calls follow the shape of the dose curve; as a rule, active = well fitted curve in the direction sought with a large enough effect; inconclusive = small, poorly fitted or top-dose-only effect, or another doubt; inactive = no such curve, though single readings can be large; an effect the other way counts as inactive or inconclusive. Potency is read from the fitted curve at half-maximal effect.
SMILES,HTT promoter inh,HTT-AS act,NTMT1 inh
COc1ccc(S(=O)(=O)N[C@@H](CNc2nc(C)nc(N3CCC(c4ccc5c(n4)NCCC5)CC3)c2C)C(=O)O)cc1,nt,nt,8.5%
O=C(Nc1sc2c(c1C(=O)Nc1cccc(Cl)c1)CCCC2)c1cccs1,-11.4%,-31.3%,25.1µM*
O=C1CCCC2=C1C(c1[nH]ncc1Cl)NC(=NCc1ncc[nH]1)N2 (stereo not given),nt,nt,3.9%[57.5 µM]
COc1ccccc1NC(=O)c1c(NCc2ccc(C)o2)sc2c1CCCCC2,7.9%,3.5%,28.2µM*
N#Cc1cc(-c2ccnc(Nc3ccc(N4CCOCC4)cc3)n2)ccc1OC1CCOCC1,nt,nt,-15.8%[57.5 µM]
O=C(O)c1ccc2c(c1)C(=O)N([C@]1(C(=O)O)C[C@H]1c1ccccc1)C2=O,nt,nt,9.1%[57.5 µM]
CCN1CCN(c2ccc(NS(=O)(=O)c3c(C)nc4sccn4c3=O)cc2Cl)CC1,15.8µM*,-45.4%,10.1%
COc1ccccc1-c1nc(NCc2ccc(-c3cccnc3)cc2)c2ccccc2n1,nt,nt,8.2%
N#Cc1cc2cc(CN3CCC(Nc4ncnc5sc(CC(F)(F)F)cc45)CC3)c(O)cc2n1Cc1cn[nH]c1,nt,nt,-29.6%
CC1=CC(=O)C(=C(C)C)CC2C(C)(O)CCC12O (stereo not given),nt,nt,-21.3%[57.5 µM]
COc1cccc(N2C(=O)c3ccccc3C2=O)n1,nt,nt,-12.1%
Cc1cc2oc(=O)c(CC(=O)O)c(C)c2c2occ(-c3ccc(F)cc3)c12,47.6%,?,39.8µM*
CNc1oc(-c2cccc3ncccc23)nc1C#N,nt,nt,-3.1%
FC(F)(F)c1ccccc1-c1nc(NCc2ccc(-c3cccc(Cl)c3)cc2)c2ccccc2n1,nt,nt,17.9%
O=C(Nc1ccc(Cl)nc1)Nc1nnc(-c2ccncc2)s1,nt,nt,-20.7%
CC(C)(C)NCc1cc(Nc2ccnc3cc(Cl)ccc23)c2c(c1O)CCCC2,nt,nt,11.1%[0.501 µM]
CNCCN(C)Cc1cn[nH]c1-c1ccc(OC2CC(OCCC3CCOCC3)C2)cc1 (stereo not given),nt,nt,25.8%[57.5 µM]
C[C@@H]1C[C@@H](O)[C@@]2(CO)C(CO)=CCC[C@@H]2[C@@]12C[C@@H](c1ccoc1)OC2=O,nt,nt,5.7%[29.8 µM]
COc1cccc(-c2ccc3ncnc(NCc4ccc5c(c4)OCO5)c3c2)c1,nt,nt,-9.1%[57.5 µM]
O=C(c1ccc(F)cc1)N1c2nc(-c3ccco3)nn2C2(CCCCC2)[C@@H]2CCCC[C@@H]21,-28.0%,-32.5%,-17.0%
COc1ccc2oc(=O)c(C(=O)Nc3cccc(C(=O)O)c3)cc2c1,3.98µM*,?,-8.6%
Cc1ccc(-n2ncc3c(Nc4cccc(Cl)c4)ncnc32)c(C)c1,-13.8%,-1.9%,-3.3%
CC(=O)N1CCC(Nc2cc(C(=O)NC[C@H](O)CN3CCc4ccccc4C3)ncn2)CC1,nt,nt,1.6%
Cc1cccc(-n2ncc3c(NCCOCCO)ncnc32)c1,38.6%,3.98µM*,?
COc1ccc(-c2ccc3c(N4CCOCC4C)nc(N4CCOCC4C)nc3n2)cc1CO (stereo not given),nt,nt,-11.9%[57.5 µM]
SMILES,HTT promoter inh,HTT-AS act,NTMT1 inh
CCOC(=O)c1[nH]c2c(c1C)CCC(c1ccco1)C2 (stereo not given),nt,nt,-0.7%
CC(=O)c1c(O)cc2cccc3c2c1CC(C)(O)O3 (stereo not given),nt,nt,-5.9%[57.5 µM]
Cc1ccc(NC(=O)Nc2ccc3nc(N4CCN(C)CC4)cc(C)c3c2)cc1C,-13.0%,-15.8%,89.1µM*
COc1cc2nc(-c3ccc(N4CCN(C)CC4)cc3)nc(NCCN3CCOCC3)c2cc1OC,?,-41.2%,-25.5%[57.5 µM]
COc1ccc(CNC(=O)C(=O)NCC(c2cccnc2)N2CCN(c3ccccc3)CC2)cc1 (stereo not given),12.6µM*,-36.2%,-3.8%
CC(=O)O[C@H]1[C@H](C)[C@@H](O)[C@H]2[C@@H]1C=C(C(=O)O)[C@H]1C[C@@H]3[C@H]([C@H]21)[C@H]1C(=O)O[C@@H]2CC[C@@]3(C)O[C@]1(O)[C@@H]2C,nt,nt,-4.6%[29.8 µM]
O=c1cc(-c2ccc(O)c(O)c2)oc2cc(O)cc(O)c12,48.3%,?,31.6µM*!
CCN(CC)CCOc1ccc(Cc2ccccc2)cc1,-2.8%,5.4%,31.6µM*!
COc1ccc(-n2c(-c3ccco3)nc3c(cnn3-c3ccc(Cl)cc3)c2=O)cc1,35.5µM*,-53.2%,?
N#Cc1cccc(S(=O)(=O)Nc2cnccc2C(=O)Nc2nc(-c3ccccc3)cs2)c1,nt,nt,22.0%
O=C(CSc1nnc(-c2cccc([S+](=O)([O-])N3CCCC3)c2)n1-c1ccccc1)Nc1ccc(Br)cc1,nt,nt,1.3%
C=CC(=O)N[C@H]1CCOC[C@H]1Nc1ncc2cc(-c3c(Cl)c(OC)cc(OC)c3Cl)ccc2n1,nt,nt,8.9%
Cc1cc(NCc2ccc(Cl)cc2)n2cnnc2n1,25.1µM*,-70.1%,10.7%
Cc1noc(C)c1S(=O)(=O)N1CCC(C(=O)N2CCN(c3ccccc3)CC2)CC1,-26.2%,-22.8%,7.6%
COC(=O)N[C@H](C(=O)N1[C@@H]2CC[C@@H](C2)[C@H]1c1nc2ccc(-c3ccc4c(c3)C(F)(F)c3cc(-c5cnc([C@@H]6CCC7(CC7)N6C(=O)[C@@H](NC(=O)OC)C(C)C)[nH]5)ccc3-4)cc2[nH]1)C(C)C,nt,nt,14.0%[29.8 µM]
Clc1cccc(-n2ncc3c(NCCCN4CCOCC4)ncnc32)c1,-7.8%,2.8%,50.1µM*
O=C1CCCC2=C1C(c1[nH]ncc1Br)N=C(Nc1nc3ccccc3o1)N2 (stereo not given),nt,nt,1.9%
CC(O)(C#Cc1ccc2c(c1)N(c1nc(N)ncc1Cl)CC2)c1nccs1 (stereo not given),?,-22.7%,35.5µM*
NS(=O)(=O)c1ccc(Cc2c(-c3cccc(-c4ccccc4)c3)nn(-c3nc(C(=O)O)cs3)c2C2CC2)cc1,nt,nt,25.1µM*
O=C(Nc1nc(-c2ccccc2)cs1)c1ccncc1NS(=O)(=O)c1cccc2cccnc12,nt,nt,50.1µM*
CCC(Cc1ccccc1)NC(=O)c1ccc2nc(N3CCC(C)CC3)sc2c1 (stereo not given),1.26µM*,-71.0%,3.5%
CC(=O)Nc1ccc(Cl)cc1C(=O)c1ccc[nH]1,nt,nt,5.3%
Cc1ccc(C)c(SC2=N[S+](=O)([O-])c3cc(C(=O)Nc4ccc5ncccc5c4)ccc32)c1,nt,nt,-1.7%
O=S(=O)(Nc1ccc(-c2ccccc2)cc1)c1ccc(NCc2ccc(Br)cc2O)cc1,nt,nt,2.4%
CCOc1ccc(CCNC(=O)c2cc3ccccc3n2Cc2cc(C)cc(C)n2)cc1OCC,nt,nt,11.0%
Cc1oc(-c2ccc(C(=O)NCc3ccccc3Cl)cc2)nc1CN1CCc2ccccc21,14.1µM*,-34.4%,-4.3%
CCN(CC)CCn1c(-c2ccccc2)nc2c(NCCO)nc(C)nc21,nt,nt,89.1µM*
